Results as given in the supplement of paper PMC11732987, “Enantioselective OTUD7B fragment discovery through chemoproteomics screening and high-throughput optimisation” (Communications Chemistry, 2025).

How the values were obtained:
Experiment in all cases: log2 ratio of Biotin-Ahx-Ub-VS probe labelling (fragment/DMSO); higher = less target engagement (more negative = stronger competition), active = hit call of the paper (q ≤ 0.05, log2 ratio ≤ -1)
Conditions in all cases: compound concentration: 200 uM; treatment time: 3 h
USP42 = molecular target: T1, USP42 (UniProt Q9H9J4)
T1 sequence (whole entry): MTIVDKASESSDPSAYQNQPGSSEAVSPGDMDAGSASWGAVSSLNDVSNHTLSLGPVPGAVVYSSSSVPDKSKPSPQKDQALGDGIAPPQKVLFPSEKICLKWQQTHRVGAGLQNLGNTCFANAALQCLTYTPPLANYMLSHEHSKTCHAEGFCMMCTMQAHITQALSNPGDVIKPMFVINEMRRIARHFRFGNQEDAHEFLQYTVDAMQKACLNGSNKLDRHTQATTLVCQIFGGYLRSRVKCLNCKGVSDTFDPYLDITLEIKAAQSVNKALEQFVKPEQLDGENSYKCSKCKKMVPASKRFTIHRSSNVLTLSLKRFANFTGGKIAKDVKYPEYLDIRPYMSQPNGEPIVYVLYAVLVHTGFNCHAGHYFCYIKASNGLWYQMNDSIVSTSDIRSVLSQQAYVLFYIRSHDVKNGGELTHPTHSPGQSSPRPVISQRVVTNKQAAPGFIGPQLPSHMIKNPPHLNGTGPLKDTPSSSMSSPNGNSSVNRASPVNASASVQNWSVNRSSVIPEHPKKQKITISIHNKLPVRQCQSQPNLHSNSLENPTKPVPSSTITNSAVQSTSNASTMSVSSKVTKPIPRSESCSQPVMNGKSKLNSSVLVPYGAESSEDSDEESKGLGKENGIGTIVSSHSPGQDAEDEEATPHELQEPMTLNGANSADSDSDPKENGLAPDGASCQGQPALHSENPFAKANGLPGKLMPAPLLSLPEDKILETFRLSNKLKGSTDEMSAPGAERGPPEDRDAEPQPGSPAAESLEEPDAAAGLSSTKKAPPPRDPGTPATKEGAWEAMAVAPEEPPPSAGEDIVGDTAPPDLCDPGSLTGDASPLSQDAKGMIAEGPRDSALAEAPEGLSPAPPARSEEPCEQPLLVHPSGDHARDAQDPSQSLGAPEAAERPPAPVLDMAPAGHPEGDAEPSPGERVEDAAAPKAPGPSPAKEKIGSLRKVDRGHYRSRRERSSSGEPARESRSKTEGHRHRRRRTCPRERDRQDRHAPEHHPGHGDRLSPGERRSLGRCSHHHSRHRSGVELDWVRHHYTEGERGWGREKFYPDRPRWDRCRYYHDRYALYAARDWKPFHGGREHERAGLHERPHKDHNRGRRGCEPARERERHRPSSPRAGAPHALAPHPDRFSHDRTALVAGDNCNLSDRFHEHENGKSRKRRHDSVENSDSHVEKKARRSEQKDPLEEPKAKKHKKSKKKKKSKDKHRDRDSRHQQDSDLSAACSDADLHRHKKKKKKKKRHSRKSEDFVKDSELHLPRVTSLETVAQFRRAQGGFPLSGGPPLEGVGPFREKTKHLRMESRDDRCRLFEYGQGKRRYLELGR
Procedure, shortened: (§1)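 The table lists average log2 ratios of fragment over vehicle, from an unpaired t-test on global-median-normalised Spectronaut label-free quantities. Proteins with ≥2 unique peptides were used. Samples were HEK293T lysate (495 µg) treated in triplicate with fragment at 200 µM or vehicle for 3 h, then with Biotin-Ahx-Ub-VS (0.5 µM final) for 1 h, with labelled DUBs NeutrAvidin-enriched and run by diaPASEF LC-MS/MS.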

USP46 = USP46 (UniProt P62068)
Procedure, shortened: as §1

USP47 = molecular target: T2, USP47 (UniProt Q96K76)
T2 sequence (whole entry): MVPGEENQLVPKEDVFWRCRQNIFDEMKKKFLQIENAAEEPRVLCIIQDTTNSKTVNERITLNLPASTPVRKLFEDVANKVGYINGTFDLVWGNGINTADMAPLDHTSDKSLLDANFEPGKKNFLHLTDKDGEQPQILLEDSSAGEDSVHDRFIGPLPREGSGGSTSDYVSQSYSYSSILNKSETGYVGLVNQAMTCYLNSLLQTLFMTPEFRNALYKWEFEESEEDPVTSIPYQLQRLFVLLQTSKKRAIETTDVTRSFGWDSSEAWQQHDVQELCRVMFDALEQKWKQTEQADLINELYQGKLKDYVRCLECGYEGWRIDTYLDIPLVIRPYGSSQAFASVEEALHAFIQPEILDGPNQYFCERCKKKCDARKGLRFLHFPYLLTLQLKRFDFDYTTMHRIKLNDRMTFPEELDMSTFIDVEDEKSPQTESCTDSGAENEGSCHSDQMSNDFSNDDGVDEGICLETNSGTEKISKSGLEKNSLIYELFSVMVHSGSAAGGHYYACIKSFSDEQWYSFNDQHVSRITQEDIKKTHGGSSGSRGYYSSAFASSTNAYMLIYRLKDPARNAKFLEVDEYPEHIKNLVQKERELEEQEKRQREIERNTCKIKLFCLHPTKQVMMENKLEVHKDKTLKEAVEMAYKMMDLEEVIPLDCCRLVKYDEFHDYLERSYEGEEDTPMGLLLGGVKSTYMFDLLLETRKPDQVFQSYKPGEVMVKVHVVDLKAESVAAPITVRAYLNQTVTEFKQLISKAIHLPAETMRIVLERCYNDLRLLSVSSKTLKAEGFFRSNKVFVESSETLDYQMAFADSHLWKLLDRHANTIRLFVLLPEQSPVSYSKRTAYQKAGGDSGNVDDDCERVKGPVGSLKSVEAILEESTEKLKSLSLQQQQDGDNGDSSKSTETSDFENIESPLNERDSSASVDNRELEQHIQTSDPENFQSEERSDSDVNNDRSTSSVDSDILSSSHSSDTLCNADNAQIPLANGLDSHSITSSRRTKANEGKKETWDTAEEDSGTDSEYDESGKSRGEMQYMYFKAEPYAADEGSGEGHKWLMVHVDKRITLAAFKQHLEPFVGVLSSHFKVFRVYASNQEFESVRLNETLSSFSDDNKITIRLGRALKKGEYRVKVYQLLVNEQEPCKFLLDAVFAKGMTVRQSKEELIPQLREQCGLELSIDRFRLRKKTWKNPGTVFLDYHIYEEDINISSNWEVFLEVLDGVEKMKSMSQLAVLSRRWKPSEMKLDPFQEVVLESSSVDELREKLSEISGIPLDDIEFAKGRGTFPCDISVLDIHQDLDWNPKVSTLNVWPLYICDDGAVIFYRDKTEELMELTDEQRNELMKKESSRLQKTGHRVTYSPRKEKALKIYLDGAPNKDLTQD
Procedure, shortened: as §1

USP48 = molecular target: T3, USP48 (UniProt Q86UV5)
T3 sequence (whole entry): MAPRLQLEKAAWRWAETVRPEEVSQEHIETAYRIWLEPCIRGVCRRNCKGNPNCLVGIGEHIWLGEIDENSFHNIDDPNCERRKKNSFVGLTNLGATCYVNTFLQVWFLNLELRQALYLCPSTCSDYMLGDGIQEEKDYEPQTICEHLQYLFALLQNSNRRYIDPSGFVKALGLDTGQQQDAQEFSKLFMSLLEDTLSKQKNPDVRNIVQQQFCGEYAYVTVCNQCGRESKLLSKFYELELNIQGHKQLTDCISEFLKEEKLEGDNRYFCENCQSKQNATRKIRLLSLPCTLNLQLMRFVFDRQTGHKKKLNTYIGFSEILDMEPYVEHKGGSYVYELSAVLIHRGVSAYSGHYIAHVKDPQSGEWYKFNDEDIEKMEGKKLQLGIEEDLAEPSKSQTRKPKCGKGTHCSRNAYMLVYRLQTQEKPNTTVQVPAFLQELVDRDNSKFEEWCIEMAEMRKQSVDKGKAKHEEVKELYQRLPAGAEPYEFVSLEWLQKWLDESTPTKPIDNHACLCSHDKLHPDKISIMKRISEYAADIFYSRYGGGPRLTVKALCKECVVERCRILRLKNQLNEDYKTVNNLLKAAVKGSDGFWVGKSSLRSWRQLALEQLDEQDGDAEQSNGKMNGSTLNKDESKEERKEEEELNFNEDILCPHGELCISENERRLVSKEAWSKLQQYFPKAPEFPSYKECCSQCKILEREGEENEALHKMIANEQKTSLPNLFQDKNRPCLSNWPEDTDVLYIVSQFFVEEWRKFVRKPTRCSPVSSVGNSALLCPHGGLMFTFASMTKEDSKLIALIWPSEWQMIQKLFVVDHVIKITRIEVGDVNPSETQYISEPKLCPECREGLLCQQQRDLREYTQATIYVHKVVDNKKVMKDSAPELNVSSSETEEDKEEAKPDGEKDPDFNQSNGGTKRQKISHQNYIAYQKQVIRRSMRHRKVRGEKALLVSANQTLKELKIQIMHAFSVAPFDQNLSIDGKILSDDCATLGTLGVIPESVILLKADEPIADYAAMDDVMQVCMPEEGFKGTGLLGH
Procedure, shortened: as §1

USP5 = molecular target: T4, USP5 (UniProt P45974)
T4 sequence (whole entry): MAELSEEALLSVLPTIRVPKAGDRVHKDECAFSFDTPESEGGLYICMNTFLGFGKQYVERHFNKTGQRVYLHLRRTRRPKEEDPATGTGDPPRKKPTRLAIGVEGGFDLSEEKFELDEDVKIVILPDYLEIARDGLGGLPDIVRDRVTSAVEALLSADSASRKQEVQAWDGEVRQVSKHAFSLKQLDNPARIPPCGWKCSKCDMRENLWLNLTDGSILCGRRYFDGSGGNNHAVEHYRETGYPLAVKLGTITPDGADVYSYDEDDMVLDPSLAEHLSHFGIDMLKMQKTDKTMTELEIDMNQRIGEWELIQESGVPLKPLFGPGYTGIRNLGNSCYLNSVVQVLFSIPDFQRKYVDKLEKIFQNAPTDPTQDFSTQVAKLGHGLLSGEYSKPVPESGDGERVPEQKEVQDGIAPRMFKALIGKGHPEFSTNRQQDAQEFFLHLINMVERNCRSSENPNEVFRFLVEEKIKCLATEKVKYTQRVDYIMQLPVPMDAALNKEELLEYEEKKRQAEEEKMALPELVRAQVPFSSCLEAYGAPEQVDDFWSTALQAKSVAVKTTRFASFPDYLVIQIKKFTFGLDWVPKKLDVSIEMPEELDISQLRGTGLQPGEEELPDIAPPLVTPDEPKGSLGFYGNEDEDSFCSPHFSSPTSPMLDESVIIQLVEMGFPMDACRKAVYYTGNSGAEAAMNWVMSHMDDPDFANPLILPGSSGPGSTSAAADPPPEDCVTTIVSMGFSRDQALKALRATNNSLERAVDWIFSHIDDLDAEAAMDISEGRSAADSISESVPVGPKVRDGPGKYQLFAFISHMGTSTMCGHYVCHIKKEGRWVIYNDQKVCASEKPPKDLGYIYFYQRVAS
Procedure, shortened: as §1

USP54 = USP54 (UniProt Q70EL1)
Procedure, shortened: as §1

USP7 = USP7 (UniProt Q93009)
Procedure, shortened: as §1

USP8 = molecular target: T5, USP8 (UniProt P40818)
T5 sequence (whole entry): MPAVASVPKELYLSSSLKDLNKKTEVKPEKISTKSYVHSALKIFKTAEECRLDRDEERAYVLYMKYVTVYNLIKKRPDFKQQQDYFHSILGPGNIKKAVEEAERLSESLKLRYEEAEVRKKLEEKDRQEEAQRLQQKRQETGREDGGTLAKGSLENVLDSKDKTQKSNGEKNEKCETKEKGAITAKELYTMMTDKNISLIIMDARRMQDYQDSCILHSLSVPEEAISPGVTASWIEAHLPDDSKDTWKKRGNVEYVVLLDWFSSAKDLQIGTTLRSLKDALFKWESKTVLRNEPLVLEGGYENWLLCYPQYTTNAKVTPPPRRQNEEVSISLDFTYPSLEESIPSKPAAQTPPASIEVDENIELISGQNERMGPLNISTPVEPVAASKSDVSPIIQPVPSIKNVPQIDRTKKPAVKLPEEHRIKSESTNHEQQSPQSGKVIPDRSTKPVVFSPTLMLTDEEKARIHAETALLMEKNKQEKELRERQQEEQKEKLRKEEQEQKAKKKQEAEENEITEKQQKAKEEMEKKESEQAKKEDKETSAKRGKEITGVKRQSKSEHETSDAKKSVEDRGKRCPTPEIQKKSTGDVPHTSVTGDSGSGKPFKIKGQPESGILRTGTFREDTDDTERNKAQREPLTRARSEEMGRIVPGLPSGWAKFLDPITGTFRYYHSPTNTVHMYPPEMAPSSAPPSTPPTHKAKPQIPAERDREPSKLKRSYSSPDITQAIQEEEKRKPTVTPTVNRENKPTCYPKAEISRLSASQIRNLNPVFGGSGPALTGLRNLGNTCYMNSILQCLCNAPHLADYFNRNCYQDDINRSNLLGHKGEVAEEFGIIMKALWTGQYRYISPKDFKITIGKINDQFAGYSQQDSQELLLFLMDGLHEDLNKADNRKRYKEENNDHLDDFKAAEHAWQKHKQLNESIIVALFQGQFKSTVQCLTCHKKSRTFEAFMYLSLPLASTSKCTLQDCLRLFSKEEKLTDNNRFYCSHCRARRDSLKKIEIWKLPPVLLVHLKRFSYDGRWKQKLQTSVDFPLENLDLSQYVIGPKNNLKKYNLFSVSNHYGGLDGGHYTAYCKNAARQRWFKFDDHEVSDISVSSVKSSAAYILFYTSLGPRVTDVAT
Procedure, shortened: as §1

USP9X = USP9X (UniProt Q93008)
Procedure, shortened: as §1

UniProt O00487 = molecular target: UniProt O00487
Procedure, shortened: as §1

Measured: log2 ratio of Biotin-Ahx-Ub-VS probe labelling

Chain of USP46 (P62068 whole entry): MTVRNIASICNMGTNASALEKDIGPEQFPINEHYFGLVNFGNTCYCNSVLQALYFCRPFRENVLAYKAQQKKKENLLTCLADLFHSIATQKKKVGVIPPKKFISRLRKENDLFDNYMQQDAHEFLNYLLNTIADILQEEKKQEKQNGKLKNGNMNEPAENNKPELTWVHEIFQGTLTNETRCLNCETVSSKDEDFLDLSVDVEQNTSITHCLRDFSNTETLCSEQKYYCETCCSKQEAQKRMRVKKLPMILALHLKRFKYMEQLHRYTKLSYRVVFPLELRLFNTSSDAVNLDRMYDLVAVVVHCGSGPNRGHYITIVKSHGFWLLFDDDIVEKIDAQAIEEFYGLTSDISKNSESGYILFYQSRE
Chain of UniProt O00487 (O00487 whole entry): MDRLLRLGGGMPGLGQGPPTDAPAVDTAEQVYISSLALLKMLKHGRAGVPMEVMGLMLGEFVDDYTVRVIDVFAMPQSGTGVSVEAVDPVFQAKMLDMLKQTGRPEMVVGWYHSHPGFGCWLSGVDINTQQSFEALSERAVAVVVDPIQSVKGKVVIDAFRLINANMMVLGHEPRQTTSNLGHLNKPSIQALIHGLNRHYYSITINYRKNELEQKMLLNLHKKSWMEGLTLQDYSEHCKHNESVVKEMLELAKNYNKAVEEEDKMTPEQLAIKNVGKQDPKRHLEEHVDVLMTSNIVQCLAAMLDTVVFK
Chain of USP7 (Q93009 whole entry, looked up): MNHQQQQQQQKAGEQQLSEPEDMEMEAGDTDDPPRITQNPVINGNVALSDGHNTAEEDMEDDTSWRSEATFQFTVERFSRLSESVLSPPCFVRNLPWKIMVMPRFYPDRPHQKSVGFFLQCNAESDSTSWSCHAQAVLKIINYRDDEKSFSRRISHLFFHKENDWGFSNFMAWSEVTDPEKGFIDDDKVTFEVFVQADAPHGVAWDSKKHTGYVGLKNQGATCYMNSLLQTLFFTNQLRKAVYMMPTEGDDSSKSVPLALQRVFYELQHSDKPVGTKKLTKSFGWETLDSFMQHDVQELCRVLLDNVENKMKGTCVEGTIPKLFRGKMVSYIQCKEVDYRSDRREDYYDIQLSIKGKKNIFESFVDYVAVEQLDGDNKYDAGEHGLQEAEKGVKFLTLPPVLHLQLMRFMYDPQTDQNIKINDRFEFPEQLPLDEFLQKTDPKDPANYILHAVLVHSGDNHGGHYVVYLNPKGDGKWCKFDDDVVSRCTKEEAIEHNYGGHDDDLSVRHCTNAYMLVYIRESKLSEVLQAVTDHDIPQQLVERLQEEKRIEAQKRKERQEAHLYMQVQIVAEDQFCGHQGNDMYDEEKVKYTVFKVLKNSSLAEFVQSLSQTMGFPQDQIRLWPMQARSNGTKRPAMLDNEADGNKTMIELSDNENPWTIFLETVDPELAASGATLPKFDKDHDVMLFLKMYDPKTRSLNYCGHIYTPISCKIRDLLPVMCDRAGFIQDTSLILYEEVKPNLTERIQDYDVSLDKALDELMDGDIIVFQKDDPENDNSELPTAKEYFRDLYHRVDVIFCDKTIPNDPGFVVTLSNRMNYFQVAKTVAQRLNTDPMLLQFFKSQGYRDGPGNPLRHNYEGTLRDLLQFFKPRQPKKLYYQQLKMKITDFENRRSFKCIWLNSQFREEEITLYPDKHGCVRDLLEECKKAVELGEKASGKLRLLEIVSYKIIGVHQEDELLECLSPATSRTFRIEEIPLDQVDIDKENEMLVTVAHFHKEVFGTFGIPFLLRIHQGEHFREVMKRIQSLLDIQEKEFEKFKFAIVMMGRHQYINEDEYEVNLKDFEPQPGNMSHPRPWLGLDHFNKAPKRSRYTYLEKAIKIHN
Chain of USP54 (Q70EL1 whole entry): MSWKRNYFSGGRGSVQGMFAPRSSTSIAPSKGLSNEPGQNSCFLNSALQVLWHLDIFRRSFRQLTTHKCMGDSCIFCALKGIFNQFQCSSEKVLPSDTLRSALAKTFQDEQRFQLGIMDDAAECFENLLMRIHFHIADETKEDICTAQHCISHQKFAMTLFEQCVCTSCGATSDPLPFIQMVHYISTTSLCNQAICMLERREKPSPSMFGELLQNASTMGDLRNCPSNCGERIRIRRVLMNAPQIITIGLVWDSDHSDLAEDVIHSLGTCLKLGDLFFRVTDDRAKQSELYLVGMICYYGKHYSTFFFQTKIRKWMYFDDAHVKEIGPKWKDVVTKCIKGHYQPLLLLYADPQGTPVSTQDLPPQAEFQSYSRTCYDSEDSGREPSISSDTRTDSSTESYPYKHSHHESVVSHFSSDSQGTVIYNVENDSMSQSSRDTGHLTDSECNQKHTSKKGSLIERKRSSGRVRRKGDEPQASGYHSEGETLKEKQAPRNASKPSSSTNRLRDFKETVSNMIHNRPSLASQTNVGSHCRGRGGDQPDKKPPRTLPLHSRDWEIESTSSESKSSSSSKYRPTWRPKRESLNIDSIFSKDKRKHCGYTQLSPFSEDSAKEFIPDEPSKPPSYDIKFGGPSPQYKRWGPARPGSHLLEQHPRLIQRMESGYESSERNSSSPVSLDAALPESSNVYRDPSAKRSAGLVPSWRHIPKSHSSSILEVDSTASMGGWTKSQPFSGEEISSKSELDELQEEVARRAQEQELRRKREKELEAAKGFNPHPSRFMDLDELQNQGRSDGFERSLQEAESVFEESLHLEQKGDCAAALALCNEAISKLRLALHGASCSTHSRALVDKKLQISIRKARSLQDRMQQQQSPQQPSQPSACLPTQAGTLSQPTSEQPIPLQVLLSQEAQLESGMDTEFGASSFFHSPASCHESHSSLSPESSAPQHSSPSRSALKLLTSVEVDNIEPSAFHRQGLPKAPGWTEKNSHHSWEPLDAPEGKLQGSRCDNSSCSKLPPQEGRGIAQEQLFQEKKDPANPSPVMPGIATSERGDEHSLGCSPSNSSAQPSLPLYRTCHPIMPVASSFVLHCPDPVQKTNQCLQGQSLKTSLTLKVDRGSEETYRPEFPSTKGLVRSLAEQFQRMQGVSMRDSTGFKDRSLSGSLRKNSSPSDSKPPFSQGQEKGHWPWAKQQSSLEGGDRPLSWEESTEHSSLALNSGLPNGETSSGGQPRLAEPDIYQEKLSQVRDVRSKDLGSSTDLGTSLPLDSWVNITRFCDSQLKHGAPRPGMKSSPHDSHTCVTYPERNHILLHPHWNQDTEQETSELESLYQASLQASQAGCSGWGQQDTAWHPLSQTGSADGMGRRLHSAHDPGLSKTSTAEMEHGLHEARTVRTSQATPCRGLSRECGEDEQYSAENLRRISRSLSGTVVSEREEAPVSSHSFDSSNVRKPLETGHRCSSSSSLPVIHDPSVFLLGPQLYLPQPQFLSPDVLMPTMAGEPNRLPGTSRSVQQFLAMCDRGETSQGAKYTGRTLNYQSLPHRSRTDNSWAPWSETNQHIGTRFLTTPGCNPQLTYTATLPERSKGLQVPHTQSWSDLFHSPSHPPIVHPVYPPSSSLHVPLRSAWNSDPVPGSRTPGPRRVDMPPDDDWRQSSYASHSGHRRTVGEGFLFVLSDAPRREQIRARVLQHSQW

O=C(CCl)N1CCC[C@@H]1c1ccon1
inactive: USP42 0.00575 | USP46 -0.0791 | USP47 -0.264 | USP48 -0.779 | USP5 -0.0234 | USP54 0.591 | USP7 -0.78 | USP8 -0.331 | USP9X -0.32 | UniProt O00487 -0.227
